Test results taken from PubChem BioAssay AID1159580 (chemical genetic matrix, 2015).
Hit rate of the full screen: of about 5,500 compounds, about 2,000 (36%) were called active. Roughly 18% stayed inconclusive and do not appear here. No stated cut-off is given here; in the data, active means normalized growth mostly below about 0.91 (no sharp cut-off); inconclusive means no clear call, values can overlap the other calls; inactive means mostly above about 0.92. The list shows a part of the results.

Assay: chemical genetic growth profiling, strain panel (AID 1159580);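 further: tested at 20 µM; growth read once vehicle control cultures reached saturation at 30 °C; 1 = growth at the plate median or of vehicle wells; lower values mean less growth of the strain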
Conditions: S. cerevisiae deletion strains, growth OD

Measured: normalized growth

CC(=O)O[C@]1(C(C)=O)CCC2C3C=C(Cl)C4=CC(=O)[C@@H]5C[C@@H]5[C@]4(C)C3CC[C@@]21C (some centres undefined)
inactive: locus YAL021C, strain ccr4, active compounds read low 1.06 | locus YAL026C, strain drs2, active compounds read low 1.02 | locus YAL030W, strain snc1, active compounds read low 1.01 | locus YBL061C, strain skt5, active compounds read low 1.01 | locus YBR009C, strain hhf1, active compounds read low 0.973 | locus YBR023C, strain chs3, active compounds read low 1 | locus YBR171W, strain sec66, active compounds read low 1.02 | locus YBR231C, strain swc5, active compounds read low 1.03 | locus YBR279W, strain paf1, active compounds read low 0.997 | locus YCL011C, strain gbp2, active compounds read low 0.99 | locus YCL016C, strain dcc1, active compounds read low 0.992 | locus YCL061C, strain MRC1, active compounds read low 1.02 | locus YCL069W, strain vba3, active compounds read low 1.01 | locus YCR088W, strain abp1, active compounds read low 1.01 | locus YDL005C, strain med2, active compounds read low 1 | locus YDL040C, strain nat1, active compounds read low 1.01 | locus YDR001C, strain nth1, active compounds read low 1.01 | locus YDR069C, strain doa4, active compounds read low 1.04 | locus YDR137W, strain rgp1, active compounds read low 0.968 | locus YDR159W, strain sac3, active compounds read low 0.946 | locus YDR195W, strain ref2 1.05 | locus YDR297W, strain sur2, active compounds read low 1.02 | locus YDR334W, strain swr1, active compounds read low 1 | locus YDR335W, strain msn5, active compounds read low 1.01 | locus YDR392W, strain spt3, active compounds read low 0.861 | locus YEL003W, strain gim4, active compounds read low 1.02 | locus YEL037C, strain rad23, active compounds read low 1.02 | locus YEL061C, strain CIN8 (second series), active compounds read low 1.01 | locus YER015W, strain faa2, active compounds read low 1 | locus YER016W, strain bim1, active compounds read low 1.01 | locus YER111C, strain swi4, active compounds read low 1.02 | locus YER155C, strain BEM2 (second series), active compounds read low 1.05 | locus YFR010W, strain ubp6, active compounds read low 1.03 | locus YGL167C, strain pmr1, active compounds read low 1.03 | locus YGL173C, strain kem1, active compounds read low 1.02 | locus YGL227W, strain vid30, active compounds read low 0.997 | locus YGL240W, strain doc1, active compounds read low 1.02 | locus YGL253W, strain hxk2, active compounds read low 0.973 | locus YHR013C, strain ard1, active compounds read low 1.03 | locus YHR027C, strain rpn1, active compounds read low 1.01 | locus YHR030C, strain SLT2, active compounds read low 1.03 | locus YHR079C, strain IRE1, active compounds read low 1.02 | locus YHR142W, strain chs7, active compounds read low 0.988 | locus YJL092W, strain hpr5, active compounds read low 1.02 | locus YJL095W, strain BCK1 (second series), active compounds read low 1.02 | locus YJL095W, strain BCK1, active compounds read low 1.02 | locus YJL115W, strain asf1, active compounds read low 1.01 | locus YJL129C, strain trk1, active compounds read low 1.01 | locus YJL154C, strain vps35, active compounds read low 1.01 | locus YJL164C, strain tpk1, active compounds read low 0.992 | locus YJL166W, strain qcr8, active compounds read low 1.02 | locus YJR066W, strain TOR1, active compounds read low 0.997 | locus YKL160W, strain elf1, active compounds read low 1.01 | locus YKR026C, strain gcn3, active compounds read low 1.01 | locus YKR091W, strain srl3, active compounds read low 1.01 | locus YLL001W, strain dnm1, active compounds read low 1.02 | locus YLL026W, active compounds read low 1.01 | locus YLL041C, strain sdh2, active compounds read low 1.01 | locus YLR027C, strain aat2, active compounds read low 1.02 | locus YLR113W, strain HOG1, active compounds read low 1.03 | locus YLR221C, strain rsa3, active compounds read low 0.982 | locus YLR258W, strain gsy2, active compounds read low 1.01 | locus YLR262C, strain YPT6 (second series), active compounds read low 0.977 | locus YLR320W, strain mms22, active compounds read low 0.979 | locus YLR342W, strain FKS1, active compounds read low 1.01 | locus YLR357W, strain rsc2, active compounds read low 0.999 | locus YLR370C, strain arc18, active compounds read low 1.02 | locus YLR384C, strain iki3, active compounds read low 1.01 | locus YML120C, strain ndi1, active compounds read low 1.02 | locus YMR058W, strain fet3, active compounds read low 1.02 | locus YMR125W, strain sto1, active compounds read low 1.02 | locus YMR129W, active compounds read low 1.01 | locus YMR205C, strain PFK2, active compounds read low 0.991 | locus YMR231W, strain pep5, active compounds read low 1.01 | locus YNL071W, strain lat1, active compounds read low 0.963 | locus YNL183C, strain NPR1, active compounds read low 0.986 | locus YNL209W, strain ssb2, active compounds read low 0.999 | locus YNL248C, strain rpa49, active compounds read low 1.01 | locus YNL322C, strain KRE1 (second series), active compounds read low 1.01 | locus YNR049C, strain mso1, active compounds read low 1 | locus YOR001W, strain rrp6, active compounds read low 1.03 | locus YOR070C, strain gyp1, active compounds read low 1 | locus YOR080W, strain dia2, active compounds read low 1.02 | locus YOR083W, strain WHI5, active compounds read low 0.983 | locus YOR106W, strain vam3, active compounds read low 1.01 | locus YOR231W, strain MKK1, active compounds read low 1.02 | locus YOR265W, strain rbl2, active compounds read low 1.02 | locus YOR270C, strain vph1, active compounds read low 0.954 | locus YOR290C, strain snf2, active compounds read low 0.995 | locus YPL051W, strain arl3, active compounds read low 1.01 | locus YPL078C, strain atp4, active compounds read low 1.01 | locus YPL106C, strain sse1, active compounds read low 1.04 | locus YPL240C, strain hsp82, active compounds read low 1.02 | locus YPL256C, strain CLN2, active compounds read low 1.03
